Laboratory results from the supplement of paper PMC12819154, “High-throughput peptide-centric local stability assay extends protein–ligand identification to membrane proteins, tissues and bacteria” (Nature Structural & Molecular Biology, 2025).

The targets below were run with CN[C@@H]1C[C@H]2O[C@@](C)([C@@H]1OC)n1c3ccccc3c3c4c(c5c6ccccc6n2c5c31)C(=O)NC4 [staurosporine] (assay: log2 fold change of tryptic peptide abundance, ligand vs vehicle (limited proteolysis) (log2 ratio); higher = more trypsin-susceptible (destabilized)). Conditions: ligand concentration: 20 uM; sample: K562 cleared lysate; digestion: 4 min, 22 C (HT-PELSA RT4min, Orbitrap Astral).

Sequence of UniProt Q00535 (Q00535 whole entry, looked up): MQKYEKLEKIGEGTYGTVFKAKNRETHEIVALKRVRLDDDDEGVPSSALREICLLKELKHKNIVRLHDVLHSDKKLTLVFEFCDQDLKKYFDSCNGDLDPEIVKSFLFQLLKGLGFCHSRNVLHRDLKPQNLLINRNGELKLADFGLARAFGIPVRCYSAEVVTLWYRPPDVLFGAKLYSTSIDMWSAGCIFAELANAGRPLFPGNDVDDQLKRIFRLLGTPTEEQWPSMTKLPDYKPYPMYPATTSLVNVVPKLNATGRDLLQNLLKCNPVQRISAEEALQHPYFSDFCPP
Sequence of UniProt P11274 (P11274 whole entry): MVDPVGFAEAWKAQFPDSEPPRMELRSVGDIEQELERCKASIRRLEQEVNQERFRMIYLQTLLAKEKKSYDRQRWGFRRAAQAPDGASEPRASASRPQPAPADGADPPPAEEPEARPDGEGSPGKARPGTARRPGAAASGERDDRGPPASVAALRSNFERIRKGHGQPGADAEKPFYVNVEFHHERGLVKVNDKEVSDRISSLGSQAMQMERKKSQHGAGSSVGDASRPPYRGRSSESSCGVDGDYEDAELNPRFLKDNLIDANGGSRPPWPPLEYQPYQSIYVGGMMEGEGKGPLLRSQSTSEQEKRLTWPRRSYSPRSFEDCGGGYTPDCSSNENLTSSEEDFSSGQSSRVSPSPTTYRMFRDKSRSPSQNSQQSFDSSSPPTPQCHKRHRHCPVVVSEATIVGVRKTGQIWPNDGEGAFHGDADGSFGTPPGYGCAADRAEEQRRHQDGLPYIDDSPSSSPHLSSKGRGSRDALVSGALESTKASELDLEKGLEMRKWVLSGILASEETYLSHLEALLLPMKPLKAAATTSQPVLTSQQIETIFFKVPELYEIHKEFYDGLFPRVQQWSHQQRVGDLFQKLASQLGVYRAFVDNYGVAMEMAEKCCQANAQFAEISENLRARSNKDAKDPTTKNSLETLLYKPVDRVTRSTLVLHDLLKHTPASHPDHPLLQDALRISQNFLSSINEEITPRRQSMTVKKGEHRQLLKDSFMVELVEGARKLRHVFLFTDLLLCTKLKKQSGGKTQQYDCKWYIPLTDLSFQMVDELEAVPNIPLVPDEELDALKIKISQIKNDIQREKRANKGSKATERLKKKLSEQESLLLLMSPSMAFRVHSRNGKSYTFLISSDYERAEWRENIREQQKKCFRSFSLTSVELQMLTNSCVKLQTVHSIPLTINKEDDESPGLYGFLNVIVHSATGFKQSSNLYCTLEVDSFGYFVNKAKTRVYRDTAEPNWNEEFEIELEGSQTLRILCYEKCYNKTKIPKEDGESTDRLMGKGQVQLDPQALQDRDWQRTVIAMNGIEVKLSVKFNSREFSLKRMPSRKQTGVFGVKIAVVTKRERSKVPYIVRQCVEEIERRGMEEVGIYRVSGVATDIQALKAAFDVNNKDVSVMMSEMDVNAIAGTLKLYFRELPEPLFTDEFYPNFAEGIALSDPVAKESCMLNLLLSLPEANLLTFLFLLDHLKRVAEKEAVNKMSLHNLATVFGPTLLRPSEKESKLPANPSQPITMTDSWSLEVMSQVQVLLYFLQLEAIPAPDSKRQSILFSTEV
Sequence of UniProt Q9H4L5 (Q9H4L5 whole entry): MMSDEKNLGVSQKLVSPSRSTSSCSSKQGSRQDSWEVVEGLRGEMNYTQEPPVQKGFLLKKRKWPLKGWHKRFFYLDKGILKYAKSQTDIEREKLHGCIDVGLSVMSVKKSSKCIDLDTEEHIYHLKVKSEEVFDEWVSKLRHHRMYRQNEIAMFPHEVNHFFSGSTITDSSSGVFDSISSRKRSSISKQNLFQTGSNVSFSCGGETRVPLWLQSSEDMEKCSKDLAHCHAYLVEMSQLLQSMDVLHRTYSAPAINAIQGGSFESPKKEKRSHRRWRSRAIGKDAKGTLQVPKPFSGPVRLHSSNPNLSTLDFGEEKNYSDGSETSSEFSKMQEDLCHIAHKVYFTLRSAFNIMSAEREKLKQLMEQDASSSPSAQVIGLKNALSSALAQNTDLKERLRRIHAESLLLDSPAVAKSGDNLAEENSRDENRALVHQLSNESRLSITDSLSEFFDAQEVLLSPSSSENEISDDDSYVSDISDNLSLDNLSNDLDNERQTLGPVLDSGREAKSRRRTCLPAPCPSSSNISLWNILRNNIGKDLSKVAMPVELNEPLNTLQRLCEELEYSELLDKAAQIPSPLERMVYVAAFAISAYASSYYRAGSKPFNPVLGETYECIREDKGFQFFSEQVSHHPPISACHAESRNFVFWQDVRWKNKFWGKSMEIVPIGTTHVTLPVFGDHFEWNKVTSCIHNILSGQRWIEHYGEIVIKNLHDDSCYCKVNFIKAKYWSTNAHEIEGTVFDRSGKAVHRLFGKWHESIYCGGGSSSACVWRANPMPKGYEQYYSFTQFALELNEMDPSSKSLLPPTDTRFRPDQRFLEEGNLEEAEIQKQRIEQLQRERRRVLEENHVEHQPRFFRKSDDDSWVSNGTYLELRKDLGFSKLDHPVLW
Sequence of UniProt P63010 (P63010 whole entry): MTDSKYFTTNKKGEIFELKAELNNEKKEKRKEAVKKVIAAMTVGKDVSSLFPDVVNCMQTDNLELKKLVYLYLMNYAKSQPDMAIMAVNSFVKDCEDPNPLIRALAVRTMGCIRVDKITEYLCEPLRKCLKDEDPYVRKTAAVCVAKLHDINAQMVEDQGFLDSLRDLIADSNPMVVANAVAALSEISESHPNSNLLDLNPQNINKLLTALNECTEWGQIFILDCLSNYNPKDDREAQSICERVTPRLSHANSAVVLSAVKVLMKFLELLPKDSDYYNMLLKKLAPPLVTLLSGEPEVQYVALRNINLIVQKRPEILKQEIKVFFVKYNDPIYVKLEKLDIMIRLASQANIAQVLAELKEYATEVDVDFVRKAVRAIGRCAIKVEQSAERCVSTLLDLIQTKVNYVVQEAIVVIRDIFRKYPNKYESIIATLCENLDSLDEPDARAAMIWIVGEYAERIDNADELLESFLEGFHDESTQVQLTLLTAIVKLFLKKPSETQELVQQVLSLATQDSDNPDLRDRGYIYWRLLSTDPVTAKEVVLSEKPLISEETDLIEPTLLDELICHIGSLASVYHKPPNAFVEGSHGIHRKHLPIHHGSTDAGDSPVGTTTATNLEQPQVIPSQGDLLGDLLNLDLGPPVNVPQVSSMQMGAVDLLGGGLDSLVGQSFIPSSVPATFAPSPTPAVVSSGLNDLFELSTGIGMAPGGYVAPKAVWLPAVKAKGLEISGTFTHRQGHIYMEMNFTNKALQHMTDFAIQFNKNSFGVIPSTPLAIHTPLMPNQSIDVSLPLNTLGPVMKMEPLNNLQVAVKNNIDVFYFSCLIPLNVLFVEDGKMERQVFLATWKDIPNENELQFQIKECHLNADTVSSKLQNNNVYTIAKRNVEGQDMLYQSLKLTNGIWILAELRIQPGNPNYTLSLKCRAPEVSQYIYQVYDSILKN
Sequence of UniProt P30041 (P30041 whole entry): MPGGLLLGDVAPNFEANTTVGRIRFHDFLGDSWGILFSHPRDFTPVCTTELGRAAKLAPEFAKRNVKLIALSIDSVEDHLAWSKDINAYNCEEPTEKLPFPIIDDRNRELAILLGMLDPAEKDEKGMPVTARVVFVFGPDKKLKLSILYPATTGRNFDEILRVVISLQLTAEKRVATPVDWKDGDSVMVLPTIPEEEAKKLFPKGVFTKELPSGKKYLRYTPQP

Compared with “OSBPL3 (peptide sequence: YWSTNAHEIEGTVFDR, peptide start residue: 727) (UniProt Q9H4L5)”, “AP2B1 (peptide sequence: VIAAMTVGK, peptide start residue: 37) (UniProt P63010)” is higher in log2 fold change: -1.33 for the first, 0.277 for the second.

First: RBM34 (peptide sequence: NGAQIADGFR, peptide start residue: 263) (UniProt P42696)
Sequence of UniProt P42696 (P42696 whole entry): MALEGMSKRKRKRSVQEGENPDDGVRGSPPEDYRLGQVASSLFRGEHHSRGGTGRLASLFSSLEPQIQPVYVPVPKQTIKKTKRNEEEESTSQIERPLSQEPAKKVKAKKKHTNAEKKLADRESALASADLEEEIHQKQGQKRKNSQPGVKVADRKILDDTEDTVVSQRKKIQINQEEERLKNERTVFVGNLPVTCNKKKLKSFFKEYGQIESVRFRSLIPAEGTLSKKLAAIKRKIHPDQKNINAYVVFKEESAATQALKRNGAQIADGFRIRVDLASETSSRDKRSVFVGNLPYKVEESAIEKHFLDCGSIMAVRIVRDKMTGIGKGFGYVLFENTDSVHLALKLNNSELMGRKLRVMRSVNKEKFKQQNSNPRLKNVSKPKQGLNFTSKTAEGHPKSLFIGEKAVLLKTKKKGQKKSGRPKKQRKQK
Second: NEK9 (peptide sequence: TLNIFLTK, peptide start residue: 179) (UniProt Q8TD19)
Sequence of UniProt Q8TD19 (Q8TD19 whole entry): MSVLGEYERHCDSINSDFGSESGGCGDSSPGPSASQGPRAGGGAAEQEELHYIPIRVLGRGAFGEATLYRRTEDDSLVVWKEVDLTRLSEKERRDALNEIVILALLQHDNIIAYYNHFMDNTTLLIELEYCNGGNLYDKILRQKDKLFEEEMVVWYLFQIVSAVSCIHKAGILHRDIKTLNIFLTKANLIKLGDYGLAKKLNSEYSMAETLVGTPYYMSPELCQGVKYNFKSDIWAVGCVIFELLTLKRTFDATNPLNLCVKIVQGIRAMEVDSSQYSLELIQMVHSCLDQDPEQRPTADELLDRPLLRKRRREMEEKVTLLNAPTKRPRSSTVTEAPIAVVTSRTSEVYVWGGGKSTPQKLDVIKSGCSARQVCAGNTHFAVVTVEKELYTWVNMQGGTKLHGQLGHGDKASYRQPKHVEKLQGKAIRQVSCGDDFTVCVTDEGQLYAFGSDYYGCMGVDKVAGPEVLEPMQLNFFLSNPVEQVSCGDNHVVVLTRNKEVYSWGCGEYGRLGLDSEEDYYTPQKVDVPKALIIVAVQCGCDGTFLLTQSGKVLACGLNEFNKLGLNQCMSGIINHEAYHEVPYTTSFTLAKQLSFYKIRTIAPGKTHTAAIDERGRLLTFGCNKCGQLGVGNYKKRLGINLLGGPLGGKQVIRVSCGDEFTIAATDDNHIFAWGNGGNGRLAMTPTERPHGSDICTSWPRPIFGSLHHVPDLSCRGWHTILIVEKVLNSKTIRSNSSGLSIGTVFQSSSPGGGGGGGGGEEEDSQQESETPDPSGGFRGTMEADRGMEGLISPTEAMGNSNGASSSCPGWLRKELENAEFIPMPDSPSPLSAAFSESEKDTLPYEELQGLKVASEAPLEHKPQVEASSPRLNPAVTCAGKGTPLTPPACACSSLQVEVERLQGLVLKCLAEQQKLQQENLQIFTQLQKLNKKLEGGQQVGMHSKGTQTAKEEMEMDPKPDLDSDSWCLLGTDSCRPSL
The log2 fold change of the first is higher: 0.437 for the first, -0.436 for the second.

Going from “UniProt P45985 (peptide sequence: DIKPSNILLDR, peptide start residue: 229)” to “CDK5 (peptide sequence: DLKPQNLLINR, peptide start residue: 126) (UniProt Q00535)”, the log2 fold change falls from 0.534 to -3.41.

“PRKAR1A (peptide sequence: ILMGSTLR, peptide start residue: 234) (UniProt P10644)” and “PRDX6 (peptide sequence: NFDEILR, peptide start residue: 156) (UniProt P30041)” are within 0.2 log units of each other in log2 fold change: 0.333 for the first, 0.443 for the second.

“BCR (peptide sequence: RAAQAPDGASEPR, peptide start residue: 79) (UniProt P11274)” was tested, and the log2 fold change was 0.577.
